Only a selection was taken, and hits are over-represented in it overall.
AMA1-RON2 inh: AMA1-RON2 (P. falciparum) interaction inhibition; AlphaScreen AMA1-biotinylated RON2 peptide binding; Potency, µM (series often up to 58.2 µM), without a hit: top-dose activity change, negative = inhibition, hits mostly inhibitors; hit rate 0.2% among 360,000; AID 720542; active = well fitted inhibition curve with a large enough effect; inconclusive = small, poorly fitted or top-dose-only effect; inactive = no such curve, though single readings can be large or run the other way;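 note: potency is the fitted concentration of half-maximal effect; 0% = vehicle wells and -100% = peptide control; nearly all actives have a fitted effect of over 45% in size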
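AMA1 (3D7) with his tag at 25 nM final met compounds first, then biotinylated RON2 peptide at 25 nM; detection used donor plus acceptor beads, 10 µg/mL apiece, read by AlphaScreen after 30 min at room temperature.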
Shiga inhibitor: inhibitors of Shiga toxin in Vero cells | Vero cells, Shiga toxin protein synthesis inhibition reporter | hit rate 9.2% among 290,000 | AID 2315 | inhibition, % at 38.7 µM; in the data active = inhibition mostly above about 28%, no sharp cut-off; inactive = mostly below about 43%; note: 0% is about no effect
CHX counter: counter-screen for Shiga toxin inhibitors: cycloheximide protein synthesis inhibition | cell reporter, cycloheximide protein synthesis inhibition counterscreen | max response, % | hit rate 12% among 300,000; in the data active = max response mostly above about 13%, no sharp cut-off; inactive = mostly below about 14%; note: read at 38.3 µM for the half of the compounds with a filed dose; 0% is about no effect
LASV entry inh: blocks Lassa virus binding to or entry into cells; Lassa virus pseudotype entry inhibition, cell reporter; Potency, µM (top dose mostly 37.9 µM), without a hit: at the top dose activity change, negative = inhibition, actives largely listed as inhibitors; hit rate 1.2% among 300,000; calls by dose curve; tested in HEK293 cells; note: potency is the fitted concentration of half-maximal effect; % is set by controls: 0 for no effect and ±100 for the full control effect; nearly all actives have a fitted effect of over 50% in size
Marburg entry inh: blocks Marburg virus binding to or entry into cells; Marburg virus pseudotyped entry inhibition, cell reporter; Potency, µM (doses to about 37.8 µM), for inactives: at the top dose activity change, negative = inhibition, most hits filed as inhibitors; hit rate 1.8% among 300,000; AID 540276; calls by dose curve; tested in HEK293 cells; note: potency is the fitted concentration of half-maximal effect; % is set by controls: 0 for no effect and ±100 for the full control effect
* hit, by the source's call; ? = inconclusive; nt = no result shown; ! = a repeat was not active; [ ] = another dose, or the depositor's remark.

SMILES	AMA1-RON2 inh	Shiga inhibitor	CHX counter	LASV entry inh	Marburg entry inh
CCN1/C(=C/c2ccc3ccccc3[n+]2CCCS(=O)(=O)[O-])C=Cc2cc(C)ccc21	-10%	-5	3	14%[46.1 µM]	23%[46.1 µM]
Cc1c(/C=N/NC(=O)c2cccnc2)c2ccccc2n1Cc1ccccc1	-13%	17	18	?	-26%[46.1 µM]
Cc1ccsc1C(=O)OCC(=O)N1CCOCC1	-10%	73*	35*	?	?
COc1ccccc1OCC(O)Cn1nc(C)cc1C (stereo unspecified)	-10%	104*	54*	23%	28%
COc1ccc(C2=CSC3=NCCN23)cc1OC	1%	nt	-1	nt	nt
COc1ccc(NC(=O)COc2ccc(S(=O)(=O)NC3CCCCC3)cc2)cc1OC	nt	nt	nt	-15%[46.1 µM]	?
Cc1ccc(-c2nc(SCC(=O)Nc3cc(S(=O)(=O)N4CCCCC4)ccc3Cl)n[nH]2)cc1	-11%	3	17*	?	16µM*
CCn1c(SCC(N)=O)nnc1-c1ccco1	2%	-8	-4	15%	1%
CCc1ccn2cc(-c3ccc4c(c3)OCO4)nc2c1	-10%	-24	5	0.89µM*	?
Cc1ccc(C)c(NC(=O)c2cc3ccccn3n2)c1	6%	99*	27*	nt	nt
CN(C)c1ccc(/C=C/c2cc[n+](C)c3ccccc23)cc1	?	25	27*	?	7.9µM*
Cc1cc(C(=O)Nc2ccc(-n3c(C)nc4ccccc4c3=O)cc2)ccc1[N+](=O)[O-]	nt	nt	nt	-2%[46.1 µM]	nt
Cc1cc2oc(=O)c(CC(=O)NCCc3ccccc3F)c(C)c2c2occ(C(C)(C)C)c12	nt	nt	nt	10%[46.1 µM]	9%[46.1 µM]
CCn1c(=O)c(C(=O)Nc2ccccc2)c(O)c2ccccc21	36%	15	8	nt	nt
CC(C)c1ccccc1NC(=O)c1ccc2ncsc2c1	-7%	39*	30*	nt	-15%[46.1 µM]
O=C1/C(=N\S(=O)(=O)c2cccs2)C([n+]2ccccc2)=C([O-])c2ccccc21	-2%	-4	-5	nt	nt
COc1ccccc1C(=O)Nc1nsc(-c2ccccc2)n1	-3%	79*	49*	nt	nt
O=C(CNS(=O)(=O)c1cccc(Cl)c1)OCc1csc(-c2ccccc2)n1	13%	-9	14	4%	1%
O=C(CCN1C(=O)c2cccc3cccc(c23)C1=O)NCc1ccco1	14%	-11	-3	nt	nt
COC(=O)CSc1nc2cc3c(cc2cc1C)OCO3	4%	55*	27*	-1%	-9%
O=C(N/N=C/c1cccc([N+](=O)[O-])c1)c1cccc(Br)c1	55%	24	22*	0%	-14%
O=C1OC2(c3cc(I)c(O)c(I)c3Oc3c2cc(I)c(O)c3I)c2c(Cl)c(Cl)c(Cl)c(Cl)c21	nt	-15	-7	nt	nt
CCCCn1c(CN2CCN(c3ccc(F)cc3)CC2)nc2c1c(=O)n(C)c(=O)n2C	-5%	79	30*	-1%	-12%
CCOC(=O)Cc1csc(NC(=S)NC(=O)c2ccccc2)n1	59%	13	3	0%	7%
CC(=NNC(=O)c1ccncc1)c1ccccc1O	63%	nt	nt	?	3.2µM*
SMILES	AMA1-RON2 inh	Shiga inhibitor	CHX counter	LASV entry inh	Marburg entry inh
O=C(O)c1cc2nc(-c3cccs3)cc(C(F)(F)F)n2n1	-5%	9	-2	12%[46.1 µM]	-19%[46.1 µM]
COc1ccc(-n2cc(CNC3CCC(O)CC3)c(-c3cccc(F)c3)n2)cc1 (stereo unspecified)	-5%	13	2	-17%	18µM*
O=C(Nc1ccccn1)C1CCN(S(=O)(=O)c2ccc(Cl)cc2)CC1	-5%	nt	nt	7%	22%[46.1 µM]
COc1cc(CNCCO)ccc1OCC(=O)Nc1ccc(Br)cc1	-5%	23	24*	21%	-29%
CCOc1ccc(NC(=O)CN2CCN(c3ccc(F)cc3)CC2)cc1S(=O)(=O)N1CCCC1	31%	nt	nt	nt	nt
COc1ccc(N2CC(NC(=O)c3ccc4c(c3)OCO4)CC2=O)cc1 (stereo unspecified)	nt	nt	nt	1%[46.1 µM]	nt
O=[N+]([O-])c1nn(-c2ccc(Cl)cc2)n(O)c1=NCc1cccnc1	-9%	39	23*	1%	-5%
CCCNC(=O)C1(C)CCN(C(=O)c2cccc(C(F)(F)F)c2)C1 (stereo unspecified)	21%	nt	nt	nt	nt
COc1ccc(C(=N/O)/C(=N/O)c2ccc(OC)cc2)cc1	-2%	-24	13	-11%	-10%
O=C(CNC(=O)c1ccccc1Cl)Nc1ccncc1	13%	nt	nt	nt	nt
COCCn1nnnc1SCC(=O)c1ccccc1	8%	34	14*	25%	13%
C#CCOCCOCCOCCNc1nc(N2CCN(C(=O)[C@H](CCCN=C(N)N)n3cc(C(N)[C@@H](C)CC)nn3)CC2)nc(N2CCN(C(=O)[C@H](CCC(=O)O)n3cc([C@@H](N)CO)nn3)CC2)n1 (stereo partly specified)	23%	nt	nt	nt	nt
NNC(=O)c1ccc(-c2ccccc2F)cc1	51%	13	7	nt	nt
CSC(N)=NCCC[C@H](N)C(=O)O	nt	nt	nt	-3%	25%
COc1cc(C(=O)N2CCN(S(=O)(=O)c3ccc(C)cc3C)CC2)ccc1OCC(=O)N1CCOCC1	5%	nt	nt	nt	nt
CCSc1nc(O)c([C@H]2OC(=O)c3c2ccc(OC)c3OC)c(=O)n1-c1ccccc1	nt	nt	nt	nt	0%
CC[C@H](C(=O)OCCN(CC)CC)c1ccccc1	nt	nt	nt	nt	2%
Cc1ccccc1N=C1SC(CC(=O)Nc2ccc3ccccc3c2)C(=O)N1Cc1ccccn1 (stereo unspecified)	-1%	48	29*	16µM*	?
COc1ccccc1C(=O)Nc1nc2cc3c(cc2s1)OCCO3	-7%	61*	34*	nt	nt
CC(COc1ccccc1)N1CCC(CO)(Cc2ccccc2)CC1 (stereo unspecified)	-10%	-12	-2	14%[46.1 µM]	?
Cc1cccc(-c2cc3nc(C)cc(NCCCN(C)C)n3n2)c1	2%	-12	-2	?	?
Cc1cc(=O)oc2cc(OCC3CC(c4ccccc4)=NO3)ccc12 (stereo unspecified)	0%	53*	21*	?	?
O=C(Cc1ccc(Cl)cc1)Nc1ccccc1C(=O)Nc1ccc(C(=O)O)cc1	-7%	-6	0	nt	nt
CCOc1ccc(C(=O)Nc2ccc3oc(-c4cccnc4)nc3c2)cc1	nt	nt	nt	-13%[46.1 µM]	2%[46.1 µM]
COc1cc(/C=N/NC(=O)c2cc(-c3ccc4c(c3)OCO4)n[nH]2)ccc1O	38%	36	16*	-2%	-1%[46.1 µM]
SMILES	AMA1-RON2 inh	Shiga inhibitor	CHX counter	LASV entry inh	Marburg entry inh
O=C(CSc1ncccn1)NC(=O)Cc1ccccc1	0%	nt	nt	0%	12%
c1ccc(CC2CCN(c3ncnc4sccc34)CC2)cc1	1%	41	13*	-8%[46.1 µM]	-13%[46.1 µM]
COc1ccc(CCN(/C=C2\Sc3ccccc3C2=O)C(C)=O)cc1OC	40%	91	42*	10%[46.1 µM]	?
Cc1nn(Cc2nnc(SCC(=O)Nc3ccc(Cl)cc3)n2C)c(C)c1[N+](=O)[O-]	2%	19	-1	15%	1%
COCC(=O)N1CCC(Oc2ccc(C(=O)N3CCCCC3COC)cc2)CC1 (stereo unspecified)	7%	-6	12	nt	nt
COc1ccc(-c2[nH]ncc2C(=O)NCc2cccc(Cl)c2)cc1	nt	nt	nt	nt	-23%[46.1 µM]
C/C(=N\Nc1cccc([N+](=O)[O-])c1)c1cc(F)ccc1O	1%	109*	47*	nt	nt

Source: PubChem (National Center for Advancing Translational Sciences (NCATS))
